The values that follow come from PubChem BioAssay (NCI).

About 83,000 compounds went through this panel and 20% of them were active in at least one assay; those are over-represented in the sample as a whole.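 Each cell line was grown in a 96-well plate and treated with one concentration of compound for 48 hours. Values below 10 were considered active.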 Unmarked numbers belong to inactive results. Calls of active or inactive are those of the source.

The assay deals with HCC-2998 colon. As to the kind of experiment: NCI-60 one-dose screen, 48 h (100 = growth as untreated, 0 = no growth, -100 = all killed). To be noted: 10 µM. As to the method: Growth inhibition of the HCC-2998 human tumor cell line is measured as a screen for anti-cancer activity. Cells are grown in 96 well plates and exposed to the test compound for 48 hours. Compounds are tested at a single concentration, which is 10^-5 M for most compounds. The reported endpoint is percent growth (GI% or GIPRCNT), where numbers from 0 - 100% represent growth inhibition, and numbers from -100% - 0 represent cell death. For example, a value of 40 represents 60% growth inhibition. A value of 0 means no net growth occurred over the course of the experiment. A value of -40 indicates 40% of cells at the beginning of the experiment died by the end of the experiment. A value of -100 means all cells are dead at the end of the experiment.
NCI-60 Human Tumor Cell Lines Screen was performed using the standard one-dose NCI protocol, which is described in more detail at https://dtp.cancer.gov/discovery_development/nci-60/default.htm.
Compounds with GIPRCNT values below 10 were considered active. Activity score was based on GIPRCNT using the following formula: […]
Score is 0 for GIPRCNT values of 100 or above, 50 for GIPRCNT values of 0, and 100 for GIPRCNT values of -100.
In the case of `COc1ccc(Cc2nn(CC(=O)N/N=C/c3ccc(Br)cc3)c(=O)c3c(C)noc23)cc1`, the growth was 73.8%.
`CC1[C@H]2[C@H](C[C@H]3[C@@H]4CC=C5c6sc(Nc7cccc(Cl)n7)nc6CC[C@]5(C)[C@H]4CC[C@@]32C)O[C@]12CC[C@@H](C)CO2` (stereo not given in full): the growth is 102%.
As for `Cn1cc(-c2nnc(N)nc2-c2c[nH]c3ccc(F)cc23)c2cc(Br)cnc21`, the figure is 72.8%.
Regarding `O=C(Nc1ccc(OCc2ccc(Cl)cc2)cc1)Nc1ccc(Cl)c(C(F)(F)F)c1`, the growth was 3.51% (active).
As for `O=C1NC2C=CC=CC2/C1=C1/SC(=S)N(C2CC(=O)N(c3ccc(Br)cc3)C2=O)C1=O` (stereo not given), the figure is 99.3%; as for `O=C(CSc1nc2ccccc2c(=O)n1-c1ccc(Cl)cc1)Nc1ccc(-c2nc3ccccc3[nH]2)cc1`, 4.31% (active).
As for `COc1ccc(OC)c(-n2cc(C#N)c(N)c2C(=O)c2ccc(Cl)cc2Cl)c1`, the figure is 64.8%; as for `Cc1ccc2c(c1)C(=O)/C(=C/c1c[nH]c3ccccc13)S2`, 65.8%.
To `Cn1cc(-c2cc(N)n3nc(-c4cn(C)c5ccccc45)cc3n2)c2cc(F)ccc21` belongs -80.5% (active); to `O=C1S/C(=C\c2ccc([N+](=O)[O-])cc2)C(=O)N1CCN1CCCCC1`, 104%.
For `Cc1cc(N=C2NC(=O)S/C2=C\c2ccc(F)cc2)n[nH]1`, the growth is 22.4%.
Turning to `Cn1cc(-c2cc3nc(-c4c[nH]c5ccccc45)cc(N)n3n2)c2cc(Cl)ccc21`, the growth was -84.1% (active).
`O=C(c1ccc(F)cc1)C(c1c[nH]c2ccccc12)c1c[nH]c2ccccc12`: the growth was 82.9%.
Turning to `COc1ccc(C2c3sc4ccc(C)cc4c3Oc3nc[nH]c(=O)c32)cc1` (stereo not given), the growth was 94%.
For the compound `CC1(C)CC[C@]2(C(=O)O)CC[C@]3(C)C(=CCC4[C@@]5(C)C[C@@H](O)[C@@H]6OC(c7cccc(F)c7)OC[C@@]6(C)C5CC[C@]43C)C2C1` (stereo not given in full), the growth was 37.5%.
`COc1ccc(-n2c(SCC(=O)NNS(=O)(=O)c3ccccc3)nc3ccc(Cl)cc3c2=O)cc1`: the growth was 118%.
Consider `CCOC(=O)c1ccc(NC(=O)CSC(CC(=O)c2sc(Nc3ccccn3)nc2C)c2ccccc2F)cc1` (stereo not given), for which the growth was -7.21% (active).
For `COc1ccc(Cc2nn(CC(=O)N/N=C/c3ccc([N+](=O)[O-])cc3)c(=O)c3c(C)noc23)cc1`, the growth was 105%.
For `COc1cc2oc(-c3cccc(C(=O)Nc4ccc(Cl)cc4)c3)cc(=O)c2c(OCCNC(=O)[C@@H](N)CO)c1OC`, the growth was 20.5%.
Take `COc1cc(-c2nc3ccc(C)cc3[nH]2)ccc1OCc1nnc(-c2ccccc2Br)o1`: the growth was 77.2%.
As to `COc1cc(C2CC(c3ccccc3)=Nc3c(N)nc(N)nc3N2)ccc1Oc1nc(NCCO)nc(N2CCOCC2)n1` (stereo not given), the growth is 115%.
Take `COc1ccc(C2OC[C@@]3(C)C4CC[C@]5(C)C(CC=C6C7CC(C)(C)CC[C@]7(C(=O)O)CC[C@]65C)[C@@]4(C)C[C@@H](O)[C@@H]3O2)cc1` (stereo not given in full): the growth is 101%.
To `Fc1ccc(/C=C/c2nc3ccccc3n3c(-c4ccc(Cl)cc4)nnc23)cc1` belongs 102%; to `O=C(CC(=O)Nc1ccc(Oc2ncnc3scc(Nc4n[nH]c(=S)s4)c23)cc1)Nc1ccc(Br)cc1`, 112%; to `COc1ccc(C(=O)COc2ccc(NC(=O)Nc3ccc(Cl)c(C(F)(F)F)c3)cc2)cc1`, 1.03% (active).
`COc1ccccc1-n1cc(C#N)c(N)c1C(=O)c1ccc(Cl)cc1Cl`: the growth was 58.5%.
Turning to `C#C[C@]1(O)CC[C@H]2[C@@H]3CC=C4c5sc(Nc6ccc(C(F)(F)F)cn6)nc5CC[C@]4(C)[C@H]3CC[C@@]21C`, the growth is 4.01% (active).
As to `COc1ccc(C2c3sc4ccc(C)cc4c3Oc3nc(N)nc(N)c32)cc1` (stereo not given), the growth is 94%.
`O=[N+]([O-])c1cccc(-c2nnc3c(/C=C/c4ccccc4O)nc4ccccc4n23)c1`: the growth was 53.8%.
Consider `CCOC(=O)C1=C(N)N(c2ccc(C)cc2)C2=C(C(=O)CC(C)(C)C2)C1c1ccccc1Br` (stereo not given), for which the growth was 89.4%.
Consider `O=C(Nc1ccc(OCc2ccc(F)cc2)cc1)Nc1ccc(Cl)c(C(F)(F)F)c1`, for which the growth is 1.98% (active).
`Cn1cc(/C=C(/SS/C(=C/c2cn(C)c3cccc(C(=O)O)c23)C(=O)O)C(=O)O)c2c(C(=O)O)cccc21`: the growth was 99.8%.
With `CCOc1ccc(/C=N/NC(=O)Cn2nc(Cc3ccc(OC)cc3)c3onc(C)c3c2=O)cc1`, the growth is -11.5% (active).
Take `COc1ccc(NCc2cn(-c3ccc(C(=O)O)cc3)nc2-c2ccc(F)cc2)cc1C(F)(F)F`: the growth is 51.7%.
In the case of `O=C1NC(=S)S/C1=C\c1cn(-c2ccccc2)nc1-c1ccc([N+](=O)[O-])cc1`, the growth is 22.4%.
As for `Cn1cc(-c2nnc(N)nc2-c2c[nH]c3ccccc23)c2cc(Br)cnc21`, the growth was -27% (active).
As to `CC(C)(C)c1cc(/C=C2\S/C(=N/c3ncn[nH]3)NC2=O)cc(C(C)(C)C)c1O`, the growth was 14.5%.
Regarding `COc1cccc(C(=O)CSc2nc(-c3ccc(OCc4ccccc4)c(OC)c3)c(C#N)c(=O)[nH]2)c1`, the growth is 111%.
Turning to `Nc1nnc(-c2c[nH]c3ncc(Br)cc23)c(-c2c[nH]c3ccc(Br)cc23)n1`, the growth was 75.7%.
`CCn1c(SCC(=O)Nc2ccc(-c3nc4ccccc4[nH]3)cc2)nc2ccccc2c1=O`: the growth was -31.6% (active).
